Laboratory results from PubChem BioAssay.
Where “and” joins values, the source holds several entries; their conditions need not be identical. Equal values may be shown once. Inconclusive results are not listed. Calls of active or inactive are those of the source.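 Rule for the calls, unless noted: active = normalized viability below 100% at a tested concentration; inactive = the rest.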

Legend:
[1] = viability loss in pontine glioma line – cell-based, SU-DIPG-XVII, MIPE5.0, CellTiter-Glo, qHTS, dose response (AID 1347060; cut-off not given, nearly all actives have AC50 up to about 26 µM;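 for AC50: cells exposed to compound for 48 hours before viability readout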); conditions: CellTiter-Glo ATP luminescence
[2] = viability loss in pontine glioma line – cell-based, SU-DIPG-XIII, MIPE4.0, CellTiter-Glo, qHTS, dose response (AID 1347061; cut-off not given, nearly all actives have AC50 up to about 37 µM;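 note: cells exposed to compound for 48 hours before readout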); conditions: CellTiter-Glo ATP luminescence
[3] = viability loss in pontine glioma line – cell-based, JHH-DIPG-1, MIPE4.0, CellTiter-Glo, qHTS, dose response (AID 1347062; cut-off not given, nearly all actives have AC50 up to about 27 µM;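 for AC50: cells exposed to compound for two days before readout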); conditions: JHH-DIPG-1 viability, CellTiter-Glo ATP luminescence
[4] = viability loss in pontine glioma line – cell-based, SU-DIPG-IV, MIPE4.0, CellTiter-Glo, qHTS, dose response (AID 1347063; cut-off not given, nearly all actives have AC50 up to about 30 µM;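 note: compound exposure lasted 48 hours before the viability readout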); conditions: CellTiter-Glo ATP luminescence
[5] = viability loss in pontine glioma line – cell-based, SU-DIPG-XIII, MIPE5.0, CellTiter-Glo, qHTS, dose response (AID 1347064; cut-off not given, nearly all actives have AC50 up to about 23 µM;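 for AC50: cells exposed to compound for 48 hours before the viability read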); conditions: CellTiter-Glo ATP luminescence
[6] = viability loss in pontine glioma line – cell-based, SU-DIPG-XXV, MIPE5.0, CellTiter-Glo, qHTS, dose response (AID 1347065; cut-off not given, nearly all actives have AC50 up to about 26 µM;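 note: cells exposed to compound for 48 hours before ATP readout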); conditions: CellTiter-Glo ATP luminescence
[7] = growth inhibition of DIPG cells – cell-based, MIPE4.0 library, CellTiter-Glo luminescence, qHTS (AID 1347066; cut-off not given, nearly all actives have AC50 up to about 30 µM;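 note: cells exposed to compound for 48 hours before readout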); conditions: SU-DIPG-VI viability, CellTiter-Glo ATP luminescence
[8] = JHH-DIPG-1 glioma cell viability, MIPE5.0 library, CellTiter-Glo luminescence, qHTS (AID 1347067; cut-off not given, nearly all actives have AC50 up to about 26 µM;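 note: cells exposed to compound for 48 hours before readout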); conditions: JHH-DIPG-1 glioma viability, CellTiter-Glo ATP luminescence
[9] = viability loss with induced miR-34 in A549 – imaging, A549 dox-inducible miR-34, nuclei and caspase counts, primary screen (AID 1347080;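 active = compounds whose cell count with miR-34 switched on is under 0.7 times the count with it off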); conditions: A549 miR-34 inducible, Hoechst nuclei count, 48 h
[10] = compounds altering HSF1 focus formation in cells – imaging, Selleck Cancer Library (AID 1347162; in the data active = plate-normalised HSF1 focus index below about 0.46); conditions: human cells, HSF1 nuclear foci imaging, at 10 µM; SSMD: measured here: HSF1 foci SSMD mean; cell count: measured here: cell number; plate-normalised HSF1 focus index: stronger effect = lower value
[11] = MELAS cybrid and Rieske KO viability enhancers – cell-based, MELAS cybrids, Rieske KO mouse fibroblasts, CellTiter-Glo, primary screen (AID 1508586;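 active = mean z-score across replicates of 1.96 or higher in either the MELAS or the Rieske mutant cell line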;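 note: z relative to plate mean and SD of compound and empty wells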); conditions: low glucose
[12] = drug combination growth inhibition, ovarian cancer – cell-based, oncology-focused library, rucaparib conditional, profiling panel (AID 1508598); conditions: patient-derived ovarian cancer cells, CellTiter-Glo viability, 144 h, stronger effect = lower value
[13] = growth inhibition of DIPG cells – cell-based, MIPE5.0 library, qHTS (AID 1347068; cut-off not given, nearly all actives have IC50 up to about 30 µM); conditions: SU-DIPG-XXV viability
[14] = stronger effect = lower value, cell number ratio, induced over uninduced
[15] = measured here: relative caspase fold change +Dox/-Dox
[16] = measured here: total cells with miR-34 induction, stronger effect = lower value
[17] = measured here: total cells without miR-34 induction
[18] = MELAS cybrid survival, CellTiter-Glo 48 h, stronger effect = higher value
[19] = Rieske KO mouse fibroblast survival, CellTiter-Glo 72 h
[20] = at 0.000305 µM, OCI-C5x cells, with rucaparib 10 µM, 100% = cells with rucaparib alone
[21] = at 0.000305 µM, OCI-C5x cells, without rucaparib
[22] = at 0.000305 µM, OCI-P5x cells, with rucaparib 20 µM, 100% = cells with rucaparib alone
[23] = at 0.000305 µM, OCI-P5x cells, without rucaparib
[24] = at 0.00122 µM, OCI-C5x cells, with rucaparib 10 µM, 100% = cells with rucaparib alone
[25] = at 0.00122 µM, OCI-C5x cells, without rucaparib
[26] = at 0.00122 µM, OCI-P5x cells, with rucaparib 20 µM, 100% = cells with rucaparib alone
[27] = at 0.00122 µM, OCI-P5x cells, without rucaparib
[28] = at 0.00488 µM, OCI-C5x cells, with rucaparib 10 µM, 100% = cells with rucaparib alone
[29] = at 0.00488 µM, OCI-C5x cells, without rucaparib
[30] = at 0.00488 µM, OCI-P5x cells, with rucaparib 20 µM, 100% = cells with rucaparib alone
[31] = at 0.00488 µM, OCI-P5x cells, without rucaparib
[32] = at 0.0195 µM, OCI-C5x cells, with rucaparib 10 µM, 100% = cells with rucaparib alone
[33] = at 0.0195 µM, OCI-C5x cells, without rucaparib
[34] = at 0.0195 µM, OCI-P5x cells, with rucaparib 20 µM, 100% = cells with rucaparib alone
[35] = at 0.0195 µM, OCI-P5x cells, without rucaparib
[36] = at 0.0781 µM, OCI-C5x cells, with rucaparib 10 µM, 100% = cells with rucaparib alone
[37] = at 0.0781 µM, OCI-C5x cells, without rucaparib
[38] = at 0.0781 µM, OCI-P5x cells, with rucaparib 20 µM, 100% = cells with rucaparib alone
[39] = at 0.0781 µM, OCI-P5x cells, without rucaparib
[40] = at 0.313 µM, OCI-C5x cells, with rucaparib 10 µM, 100% = cells with rucaparib alone
[41] = at 0.313 µM, OCI-C5x cells, without rucaparib
[42] = at 0.313 µM, OCI-P5x cells, with rucaparib 20 µM, 100% = cells with rucaparib alone
[43] = at 0.313 µM, OCI-P5x cells, without rucaparib
[44] = at 1.25 µM, OCI-C5x cells, with rucaparib 10 µM, 100% = cells with rucaparib alone
[45] = at 1.25 µM, OCI-C5x cells, without rucaparib
[46] = at 1.25 µM, OCI-P5x cells, with rucaparib 20 µM, 100% = cells with rucaparib alone
[47] = at 1.25 µM, OCI-P5x cells, without rucaparib
[48] = at 5 µM, OCI-C5x cells, with rucaparib 10 µM, 100% = cells with rucaparib alone
[49] = at 5 µM, OCI-C5x cells, without rucaparib
[50] = at 5 µM, OCI-P5x cells, with rucaparib 20 µM, 100% = cells with rucaparib alone
[51] = at 5 µM, OCI-P5x cells, without rucaparib

CCCCCCCCc1ccc(CCC(N)(CO)CO)cc1
3980: cell count [10]
5720 and 8490: cell count [9, 17]
inactive: fold change [9, 14] 0.951 and 0.892 | plate-normalised HSF1 focus index [10] 0.589 | z-score [11, 18] -0.312 | viability [12, 20] 106% | viability [12, 21] 117% | viability [12, 22] 107% | viability [12, 23] 111% | viability [12, 24] 110% | viability [12, 25] 112% | viability [12, 28] 101% | viability [12, 29] 122% | viability [12, 31] 103% | viability [12, 32] 111% | viability [12, 33] 120% | viability [12, 35] 106% | viability [12, 36] 102% | viability [12, 37] 106% | viability [12, 40] 112% | viability [12, 41] 108% | viability [12, 42] 108% | viability [12, 43] 113% | viability [12, 44] 103% | viability [12, 45] 121% | viability [12, 49] 129%
active: AC50 [1] 10.5 µM | AC50 [2] 23.5 µM | AC50 [3] 9.35 µM | AC50 [4] 3.72 µM | AC50 [5] 18.6 µM | AC50 [6] 10.5 µM | AC50 [7] 23.5 µM | AC50 [8] 10.5 µM | viability [12, 26] 89.4% | viability [12, 27] 98% | viability [12, 30] 93.5% | viability [12, 34] 92.4% | viability [12, 38] 88.8% | viability [12, 39] 53.5% | viability [12, 46] 64% | viability [12, 47] 50.7% | viability [12, 48] 90.1% | viability [12, 50] 26% | viability [12, 51] 0.383%
-8.05: SSMD [10]
5440 and 7580: cell count [9, 16]
-0.433: z-score [11, 19]
0.756 and 0.682: fold change [9, 15]

CCOc1ccn(-c2ccc(F)cc2)c(=O)c1C(=O)Nc1ccc(Oc2ccnc(N)c2Cl)c(F)c1
4210: cell count [9, 17]
inactive: outcome [1] | outcome [2] | outcome [3] | outcome [5] | outcome [7] | outcome [13] | fold change [9, 14] 1.21 | plate-normalised HSF1 focus index [10] 1.11 | z-score [11, 18] -0.348 | viability [12, 20] 118% | viability [12, 21] 124% | viability [12, 22] 109% | viability [12, 23] 129% | viability [12, 24] 125% | viability [12, 25] 134% | viability [12, 27] 120% | viability [12, 28] 113% | viability [12, 29] 120% | viability [12, 30] 103% | viability [12, 31] 117% | viability [12, 32] 116% | viability [12, 33] 118% | viability [12, 34] 101% | viability [12, 35] 114% | viability [12, 36] 110% | viability [12, 37] 138% | viability [12, 38] 107% | viability [12, 39] 116% | viability [12, 40] 129% | viability [12, 41] 128% | viability [12, 43] 106% | viability [12, 44] 135% | viability [12, 45] 120% | viability [12, 48] 133% | viability [12, 49] 135%
7130: cell count [10]
active: AC50 [4] 18.7 µM | AC50 [6] 11.8 µM | viability [12, 26] 99.9% | viability [12, 42] 91.8% | viability [12, 46] 88.6% | viability [12, 47] 97.3% | viability [12, 50] 65.2% | viability [12, 51] 96.2%
5080: cell count [9, 16]
2.9: SSMD [10]
-0.0407: z-score [11, 19]
0.507: fold change [9, 15]
